Test results taken from PubChem BioAssay (NCATS).
Values joined by “and” are separate entries in the source; they are usually repeats but may differ in a detail not shown here. Equal values may be shown once. Results filed as inconclusive are left out. Active and inactive are the calls of the source. Unless noted, the call rests on the fitted dose curve; in most records, active means well fitted curve in the direction sought with a large enough effect; inconclusive means small, poorly fitted or top-dose-only effect, or another doubt; inactive means no such curve, though single readings can be large; an effect the other way counts as inactive or inconclusive.

Legend:
[1] = Cell Viability - BJ (AID 421; calls by dose curve;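 further: potency means the concentration at half of the fitted maximal effect; cells exposed to compound for 40 hours at 37 °C before readout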); conditions: BJ fibroblast viability, qHTS
Procedure, shortened: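 Normal human BJ foreskin fibroblasts, 1500/well in complete medium, treated 40 hr at 37 °C. Cellular ATP by CellTiter-Glo luminescence; normalized to DMSO and 100 uM tamoxifen, AC50 from Hill fit.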

[2] = Cell Viability - MRC5 (AID 434; calls by dose curve;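 further: potency means the concentration at half of the fitted maximal effect; potency reflects cytotoxicity seen as loss of intracellular ATP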); conditions: MRC5 lung fibroblast viability, qHTS
Procedure, shortened: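 MRC5 normal human lung fibroblasts, 1500 cells/well, exposed to compound for 40 hr at 37 C. Cellular ATP was read by CellTiter-Glo luminescence; data normalized to DMSO and 100 uM tamoxifen, with AC50 from Hill fits.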

[3] = Cell Viability - SK-N-SH (AID 435; calls by dose curve;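 further: potency means the concentration at half of the fitted maximal effect; compound exposure lasted 40 h at 37 °C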); conditions: SK-N-SH neuroblastoma cell viability qHTS
Procedure, shortened: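 Luminescent ATP signal served as the viability read-out after 40 hours of compound treatment of human neuroblastoma SK-N-SH cells. Concentration-response data, scaled between DMSO and 100 uM tamoxifen, gave AC50 values by standard Hill modeling.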

[4] = Cell Viability - N2a (AID 540); conditions: N2a mouse neuroblastoma cell viability; activity change, negative = cytotoxicity: at 92.2 µM (top of the series); further: nearly all actives have a fitted effect of over 45% in size; further: potency means the concentration at half of the fitted maximal effect;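 on activity change, negative = cytotoxicity: plate controls were DMSO alone for no effect and tamoxifen control for full effect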
Procedure, shortened: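 Mouse neuroblastoma N2a cells (1500/well) were preincubated 5 hr at 37 °C, then exposed to compounds for 40 hr at 37 °C in complete medium. Viability was read as intracellular ATP by CellTiter-Glo luminescence; AC50 from Hill fits.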

[5] = Cell Viability - SH-SY5Y (AID 544); conditions: SH-SY5Y neuroblastoma cell viability; viability change, negative = cytotoxic: at 92.2 µM (top of the series); further: nearly all actives have a fitted effect of over 55% in size; further: potency means the concentration at half of the fitted maximal effect
Procedure, shortened: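 Human neuroblastoma SH-SY5Y cells (1500/well) in complete medium were exposed to compounds for 40 hr at 37 °C; intracellular ATP was then quantified by CellTiter-Glo luminescence after 20 min at room temperature. AC50 came from Hill-equation concentration-response fits.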

[6] = Cell Viability - Renal Proximal Tubule (AID 545); conditions: renal proximal tubule cells viability, primary cells of rat origin; activity change, negative = cytotoxicity: at 91.7 µM (top of the series); further: nearly all actives have a fitted effect of over 40% in size; further: potency means the concentration at half of the fitted maximal effect
Procedure, shortened: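 Luminescent ATP signal (CellTiter-Glo) served as the viability read-out after 40 hr compound exposure of freshly isolated rat proximal tubule cells at 37 °C. Concentration-dependent ATP loss was fitted with the Hill equation to give AC50.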

[7] = Cellular Toxicity (caspase-3) HepG2 (AID 654); further: potency means the concentration at half of the fitted maximal effect;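 on caspase-3 activation: cells exposed to compound for 16 hours before reading; 0% = DMSO alone and 100% = caspase signal from 100 µM tamoxifen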
Procedure, shortened: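 HepG2 cells (1500/well) in complete medium were treated with compounds for 16 hr at 37 °C. Caspase-3/7 activity was then read as luminescence from peptide-aminoluciferin cleavage. AC50 came from Hill fits, normalized to DMSO and 100 uM tamoxifen.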

[8] = Cellular Toxicity (caspase-3) HUV-EC-C (AID 656); further: potency means the concentration at half of the fitted maximal effect
Procedure, shortened: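 qHTS; HUV-EC-C, 1000 cells/well; 5 hr settle, 16 hr cmpd, 37°C; Caspase-Glo 3/7, 20 min RT; luminescence. Norm: DMSO = 0%, tamoxifen 100 uM = 100%. Hill-fit AC50.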

[9] = Cellular Toxicity (caspase-3) N2a (AID 665); conditions: Potency: caspase-3 activation;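 further: compound exposure lasted 16 h at 37 °C before readout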; further: potency means the concentration at half of the fitted maximal effect
Procedure, shortened: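 Mouse N2a neuroblastoma cells (1500/well) were treated with compounds for 16 h at 37 °C, then caspase-3/7 activity was read by Caspase-Glo luminescence after 1 h at room temperature. Data were normalized to DMSO and 10 uM staurosporine; AC50 from Hill fits.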

[10] = Cellular Toxicity (caspase-3) Renal Proximal Tubule (AID 667);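 further: cells exposed to compound for 16 hours at 37 °C before detection; 0% = DMSO basal and 100% = 10 µM staurosporine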
Procedure, shortened: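 AC50 derived by standard Hill fit of concentration-response data, normalized between DMSO basal and 10 uM staurosporine as 100% stimulation. Cells: primary rat kidney proximal tubule, 16 h treatment at 37 °C.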

[11] = target: Peroxisome proliferator-activated receptor alpha (Homo sapiens) (UniProt Q07869); assay: qHTS assay for small molecule agonists of the peroxisome proliferator-activated receptor alpha (PPARalpha) signaling pathway (AID 651778); conditions: PathHunter PPARalpha complementation, chemiluminescence, 6 h; max response: active compounds read high; further: potency means the concentration at half of the fitted maximal effect; on max response: % of control where 0% means no effect
Procedure, shortened: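 Enzyme-fragment complementation assay in which ligand-bound PPARalpha translocates and forms an active enzyme that generates chemiluminescence. Cells were plated overnight, exposed to compound for 6 hr at 37 C, and then given detection reagent for 60 min at room temperature.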

[12] = qHTS assay for cell viability of HEK293 cells (AID 743288); conditions: ATP luminescence (CellTiter-Glo), 18 h; max response: active compounds read low; further: nearly all actives have a fitted effect of over 50% in size; further: potency means the concentration at half of the fitted maximal effect; on max response: on the % scale 0 is the no-effect control and ±100 the full control effect
Procedure, shortened: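 HEK293 parental, 2,000 cells/well; ≥5 h pre-incubation 37 C; pintool compound addition; 18 h, 37 C; CellTiter-Glo 30 min RT; luminescence read.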

[13] = NFAT Signaling Pathway (AID 444; active means well fitted curve in either direction with a large enough effect, not every such curve was filed as active;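 further: carbachol stimulus at about its EC50 of 1 µM final; on the % scale 0 is the no-effect control and ±100 the full control effect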); conditions: Jurkat NFAT-bla M1, carbachol, beta-lactamase ratio, 5 h; at 17.2 µM (top of the series) unless noted
Procedure, shortened: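 Jurkat cells with NFAT-driven β-lactamase reporter and co-expressed M1 receptor, stimulated with carbachol (final 1 uM, ~EC50), compound titration, 5 h at 37 °C. CCF4 loaded 1 h at RT; 460/530 nm ratio gave %activity and AC50.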

[14] = Stat Signaling Pathway (AID 446; active means well fitted curve in either direction with a large enough effect, not every such curve was filed as active;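 further: ME-180 cervical cancer cells given 40 pM IL-6 alongside compound; SIE-controlled beta-lactamase reporter measured as 460/530 nm FRET emission ratio; on the % scale 0 is the no-effect control and ±100 the full control effect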); conditions: ME-180 SIE beta-lactamase reporter, IL-6 stimulated, 5 h; at 17.2 µM (top of the series) unless noted
Procedure, shortened: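 ME-180 cells carrying a SIE-driven beta-lactamase reporter are stimulated with 40 pM IL-6 for 5 h at 37C in the presence of compound. The 460/530 nm FRET substrate ratio is read after 2.5 h at RT. Data are normalised to 300 pM IL-6 and to 125 nM JAK inhibitor controls.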

[15] = target: Glucocorticoid receptor (Homo sapiens) (UniProt P04150); assay: GR-GFP Redistribution (AID 450;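 active means compounds whose dose series gives a full or clear partial fitted curve of increased nuclear translocation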; further: potency means the concentration at half of the fitted maximal effect)
[16] = Cellular Toxicity (caspase-3) Mesangial (AID 660); conditions: mesangial cells, normalized: DMSO 0%, 100 µM tamoxifen 100%; at 91.7 µM (top of the series);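 further: cells exposed to compound for 16 h before the caspase read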
Procedure, shortened: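 Human renal glomerular mesangial cells (1000/well) were treated with compounds for 16 h at 37 °C in complete medium, then caspase 3/7 activity was read by Caspase-Glo luminescence. Data were normalized to DMSO and 100 uM tamoxifen; AC50 from Hill fits.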

[17] = target: Cytochrome P450 3A4 (Homo sapiens) (UniProt P08684); assay: qHTS Assay for Activators of Cytochrome P450 3A4 (AID 885); further: nearly all actives have a fitted effect of over 65% in size
Procedure, shortened: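 Human CYP3A4 (20 nM) with Luciferin-PPXE at 25 uM (its KM) in 200 mM KPO4; 10 min compound preincubation, then NADPH regeneration and 60 min reaction at RT. Luciferin read by luminescence; normalized to 57 uM ketoconazole full inhibition.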

[18] = qHTS assay for cell viability of the p53RE-bla HCT-116 cell line (AID 743292); further: nearly all actives have a fitted effect of over 55% in size; further: potency means the concentration at half of the fitted maximal effect; on activity change, negative = cytotoxicity: on the % scale 0 is the no-effect control and ±100 the full control effect
Procedure, shortened: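 Compound-exposed HCT-116 (p53RE-bla) cells, 4,000 per well, were kept 16 h at 37 C following a 5 h preincubation. Cell number was estimated from total ATP by CellTiter-Glo luminescence read after 30 min at room temperature.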

[19] = target: Cytochrome P450 3A4 (Homo sapiens) (UniProt P08684); assay: qHTS Assay for Inhibitors and Substrates of Cytochrome P450 3A4 (AID 884); further: on the % scale 0 is the no-effect control and ±100 the full control effect; nearly all actives have a fitted effect of over 50% in size
Procedure, shortened: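 20 nM human CYP3A4 with 25 uM Luciferin-PPXE (at KM) in 200 mM KPO4, preincubated 10 min with compound; NADPH regeneration started a 60 min RT reaction. Luciferin detected by luminescence, normalized to 57 uM ketoconazole as full inhibition.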

Cytochrome P450 3A4 (Homo sapiens), sequence (P08684 whole entry, looked up): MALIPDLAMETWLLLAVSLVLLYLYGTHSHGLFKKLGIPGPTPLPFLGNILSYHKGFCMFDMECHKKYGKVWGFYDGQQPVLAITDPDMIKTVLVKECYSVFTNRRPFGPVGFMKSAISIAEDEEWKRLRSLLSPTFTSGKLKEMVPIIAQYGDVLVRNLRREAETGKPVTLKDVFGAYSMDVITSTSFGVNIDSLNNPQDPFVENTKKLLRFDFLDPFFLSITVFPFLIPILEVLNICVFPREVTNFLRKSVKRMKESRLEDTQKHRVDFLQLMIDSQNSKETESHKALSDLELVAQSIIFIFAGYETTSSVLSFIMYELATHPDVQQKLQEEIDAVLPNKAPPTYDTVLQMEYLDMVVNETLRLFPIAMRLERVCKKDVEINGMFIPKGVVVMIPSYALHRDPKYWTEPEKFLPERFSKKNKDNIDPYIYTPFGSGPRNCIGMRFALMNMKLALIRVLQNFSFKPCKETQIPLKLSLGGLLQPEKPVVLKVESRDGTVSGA
Glucocorticoid receptor (Homo sapiens), sequence (P04150 whole entry, looked up): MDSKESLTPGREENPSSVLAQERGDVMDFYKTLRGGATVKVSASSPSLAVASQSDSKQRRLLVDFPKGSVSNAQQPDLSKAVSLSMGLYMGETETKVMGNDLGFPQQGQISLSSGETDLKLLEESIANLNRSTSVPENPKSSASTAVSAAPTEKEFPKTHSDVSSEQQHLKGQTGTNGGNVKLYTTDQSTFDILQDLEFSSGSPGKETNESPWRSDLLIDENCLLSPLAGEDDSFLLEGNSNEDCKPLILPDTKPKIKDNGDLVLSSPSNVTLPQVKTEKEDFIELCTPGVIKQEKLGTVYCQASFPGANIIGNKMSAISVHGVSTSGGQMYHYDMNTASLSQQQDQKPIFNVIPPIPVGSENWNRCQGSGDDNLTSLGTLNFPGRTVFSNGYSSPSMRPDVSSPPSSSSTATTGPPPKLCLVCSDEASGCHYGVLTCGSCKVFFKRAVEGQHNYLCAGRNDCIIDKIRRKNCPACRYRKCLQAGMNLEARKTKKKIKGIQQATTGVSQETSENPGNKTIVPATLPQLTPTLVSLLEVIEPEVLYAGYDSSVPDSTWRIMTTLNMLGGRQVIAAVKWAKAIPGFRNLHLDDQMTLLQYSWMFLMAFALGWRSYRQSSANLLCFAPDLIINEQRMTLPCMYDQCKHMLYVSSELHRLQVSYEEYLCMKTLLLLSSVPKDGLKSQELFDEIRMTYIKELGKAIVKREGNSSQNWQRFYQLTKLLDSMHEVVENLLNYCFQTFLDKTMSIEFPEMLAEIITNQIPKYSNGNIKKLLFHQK
Peroxisome proliferator-activated receptor alpha (Homo sapiens), sequence (Q07869 whole entry, looked up, the tested form may be a part): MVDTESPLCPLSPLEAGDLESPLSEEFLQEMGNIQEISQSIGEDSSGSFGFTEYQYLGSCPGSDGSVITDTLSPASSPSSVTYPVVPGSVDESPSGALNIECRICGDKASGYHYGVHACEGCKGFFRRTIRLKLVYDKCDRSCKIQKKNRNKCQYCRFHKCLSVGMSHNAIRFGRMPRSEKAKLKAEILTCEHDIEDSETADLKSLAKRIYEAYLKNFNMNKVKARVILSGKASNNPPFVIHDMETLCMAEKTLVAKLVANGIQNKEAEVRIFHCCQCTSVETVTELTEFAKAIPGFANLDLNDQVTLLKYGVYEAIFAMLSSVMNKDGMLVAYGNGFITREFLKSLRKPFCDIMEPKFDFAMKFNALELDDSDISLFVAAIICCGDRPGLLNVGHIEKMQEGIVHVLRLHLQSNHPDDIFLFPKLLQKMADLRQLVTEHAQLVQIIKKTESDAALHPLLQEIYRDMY

C=CC(=O)OCC(CO)(COC(=O)C=C)COC(=O)C=C
inactive: Potency [1] > 92 µM | Potency [7] | Potency [8] | outcome [10] | max response [11] 1.55% and 0.0188%
active: Potency [2] 17.8 µM | Potency [3] 2.02 µM | Potency [4] 15.8 µM | Potency [5] 1.58 µM | Potency [6] 3.16 µM | Potency [9] 6.31 µM | Potency [12] 5.01 µM and 22.4 µM

Cc1cccc(Nc2ncnc3ccccc23)c1
inactive: activity change, negative = inhibition [13] -1.27% | activity, negative = inhibition [14] -0.134% | Potency [15] > 20.6 µM

COc1cccc(-c2nnc3sc(-c4ccccc4)nn23)c1
inactive: activity change, negative = inhibition [13] -8.12% | activity, negative = inhibition [14] -8.55% | Potency [15] > 20.6 µM

Cn1c(Cl)nc2c1c(=O)n(Cc1cccc(Br)c1)c(=O)n2C
inactive: activity change, negative = inhibition [13] -23.7% | activity, negative = inhibition [14] 12.7% | Potency [15] > 20.6 µM

Cc1cc(O)c(C(C)(C)C)cc1Sc1cc(C(C)(C)C)c(O)cc1C
active: Potency [1] 43.8 µM | Potency [2] 40.2 µM | Potency [3] 23 µM | Potency [4] 12.6 µM | Potency [5] 31.6 µM | Potency [6] 25.1 µM | Potency [7] 63.1 µM | Potency [8] 50.1 µM | caspase-3 activation [16] 140% | Potency [11] 11.2 µM and 4.47 µM | Potency [12] 70.8 µM and 50.1 µM | Potency [18] 28.2 µM and 25.1 µM
inactive: Potency [9] | Potency [17]

Cc1ccc(S(=O)(=O)Oc2ccc(N=Nc3ccc(-c4ccc(N=Nc5c(O)ccc6cc(S(=O)(=O)O)cc(S(=O)(=O)O)c56)c(C)c4)cc3C)cc2)cc1
active: Potency [6] 31.6 µM
inactive: Potency [2] > 92 µM | Potency [7] | Potency [8] | caspase-3 activation [16] -0.709% | Potency [9] | outcome [10] | Potency [17] | max response [11] -11.2%

CC1(C)CC(=O)C(C=NCC(O)c2ccccc2)=C(O)C1 (stereo not drawn)
inactive: activity change, negative = inhibition [13] -0.832% | activity, negative = inhibition [14] 8.79% | Potency [15] > 20.6 µM

O=[N+]([O-])c1cc([N+](=O)[O-])c2ccc(S(=O)(=O)O)cc2c1O
inactive: Potency [1] > 92 µM | Potency [2] > 92 µM | Potency [3] > 92 µM | Potency [4] | Potency [5] | Potency [6] | Potency [7] | Potency [8] | caspase-3 activation [16] 1.36% | Potency [9] | outcome [10] | max response [12] -2.67% | Potency [18]

C=C(C)c1ccccc1
inactive: Potency [1] > 92 µM | Potency [2] > 92 µM | Potency [3] > 92 µM | Potency [4] | Potency [5] | Potency [6] | Potency [7] | Potency [8] | caspase-3 activation [16] 0.545% | Potency [9] | outcome [10] | max response [11] -0.0788% | max response [12] 1.22% | Potency [18]

COC(=O)c1ccccc1NC(=O)CSc1nnc(-c2ccncc2)o1
inactive: activity change, negative = inhibition [13] 4.54% | activity, negative = inhibition [14] 0.0286% | Potency [15] > 20.6 µM

O=C=Nc1ccc(Cc2ccc(N=C=O)cc2)cc1
inactive: Potency [1] > 92 µM | Potency [2] > 92 µM | Potency [3] > 92 µM | Potency [4] | Potency [5] | Potency [6] | Potency [7] | Potency [8] | caspase-3 activation [16] -0.349% | Potency [9] | outcome [10] | Potency [17] | max response [11] -0.535% and -0.74% | max response [12] 9.46% and -11.9% | Potency [18]

C=CC(=O)OCCOCCOC(=O)C=C
inactive: Potency [7] | Potency [8] | caspase-3 activation [16] 0.177% | Potency [9] | outcome [10] | Potency [19] | max response [11] -4.05% | Potency [18]
active: Potency [1] 35.8 µM | Potency [3] 22.7 µM | activity change, negative = cytotoxicity [4] -114% | Potency [5] 6.31 µM | Potency [6] 20 µM

CO[C@H]1/C=C/O[C@@]2(C)Oc3c(C)c(O)c4c(O)c(c5c(c4c3C2=O)NC2(CCN(CC(C)C)CC2)N=5)=NC(=O)/C(C)=C\C=C\[C@H](C)[C@H](O)[C@@H](C)[C@@H](O)[C@@H](C)[C@H](OC(C)=O)[C@@H]1C
inactive: Potency [1] > 92 µM | Potency [2] > 92 µM | Potency [3] > 92 µM | Potency [4] | Potency [7] | Potency [8] | caspase-3 activation [16] 0.833% | Potency [9] | outcome [10] | Potency [17] | max response [11] -2.63% | max response [12] -15.3% | Potency [18]

Nc1ccc2cc3ccccc3cc2c1
inactive: Potency [1] > 92 µM | Potency [2] > 92 µM | Potency [3] > 92 µM | Potency [4] | Potency [5] | Potency [6] | Potency [7] | Potency [8] | caspase-3 activation [16] -0.235% | Potency [9] | outcome [10] | Potency [17] | max response [11] -3.75% | max response [12] -16.2% | Potency [18]
